# Assay results as given in PubChem BioAssay (NCATS).
# “And” between values parts separate entries of the source, which are not always exact repeats. Equal values may be shown once. Records with an inconclusive call do not appear. More than one record can exist for a structure, and the calls need not agree. A number with no mark means an inactive call. The source made the active and inactive calls. Calls come from the whole dose curve; as a rule, active = well fitted activation curve with a large enough effect; inconclusive = small, poorly fitted or top-dose-only effect; inactive = no such curve, though single readings can be large or run the other way.
# Biological target: Cellular tumor antigen p53 (Homo sapiens) (UniProt P04637)
# Sequence (P04637 whole entry, looked up): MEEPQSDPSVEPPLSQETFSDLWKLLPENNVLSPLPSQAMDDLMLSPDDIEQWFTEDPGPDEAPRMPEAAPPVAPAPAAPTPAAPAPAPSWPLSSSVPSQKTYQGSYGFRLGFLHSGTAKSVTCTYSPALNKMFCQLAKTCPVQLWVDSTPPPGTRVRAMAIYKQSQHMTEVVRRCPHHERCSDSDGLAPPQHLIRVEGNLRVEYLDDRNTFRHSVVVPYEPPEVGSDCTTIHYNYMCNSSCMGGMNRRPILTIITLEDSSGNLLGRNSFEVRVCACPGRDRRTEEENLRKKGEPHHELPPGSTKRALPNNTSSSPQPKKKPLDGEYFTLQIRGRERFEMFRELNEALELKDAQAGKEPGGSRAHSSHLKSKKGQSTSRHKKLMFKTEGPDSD
# Assay: Primary qHTS for small molecule compounds that upregulate eGFP-tagged delta133p53alpha (in N-terminal) cells. (AID 2060322); note: nearly all actives have a fitted effect of over 75% in size;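 for activation: cells pre-induced with doxycycline then dosed without doxycycline; series mostly up to about 56 µM; 0% = DMSO vehicle and 100% = reference activator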
# Conditions: NCI-H358 eGFP-delta133p53alpha fluorescence, 24 h; activation: stronger effect = higher value
# Source text: Assay Development and Screening Technology
# National Center for Advancing Translational Sciences (NCATS),
# National Institute of Health (NIH), Rockville, Maryland
# Cellular senescence (CS) is one of the hallmarks of aging and age-related diseases. Senescent cells are characterized by an irreversible growth arrest, an increase in senescence-associated beta-galactosidase (SA-beta-gal) activity and p16INK4a expression, an activation of the DNA damage response pathways, and the emergence of a senescence-associated secretory phenotype (SASP).
# Delta133p53alpha, a human/primate-specific p53 protein isoform, delays or inhibits the induction of CS and SASP in various types of human cells, including progeria-derived fibroblasts, primary normal astrocytes, and CD8+ T lymphocytes. Induction of delta133p53alpha with small molecule compounds may provide therapeutic opportunities for inhibition of senescence/SASP-associated pathologies in progeria syndromes, astrocyte-mediated neuroprotection in neurodegenerative diseases, and possibly prevention and treatment of a wider range of senescence- and aging-associated diseases.
# Here we report the development and validation of a cell-based quantitative high throughput screening (qHTS) assay in 1,536-well format. This qHTS assay uses the NCI-H358 cell line with doxycycline-inducible expression of enhanced green fluorescent protein (eGFP)-tagged delta133p53alpha, which allows efficient and highly quantitative measurement of the protein levels.
# PROTOCOL TABLE (as described by Inglese J, Shamu CE and Guy RK. 2007)
# SEQUENCE No. (e.g., 1, 2, 3, etc.); […] (e.g., Cells, Incubation, Reagent, etc.); VALUE; DESCRIPTION.
# 1; Cells; 4uL; 800 doxycycline treated cells / well in doxycycline-free media, 1536-well black, clear-bottom low base Aurora microplates.
# 2; Compounds; 23 nL; Kalypsis pin tool (Wako) equipped with 1536-well pin heads, 5-azacytidine positive control.
# 3; Incubation; 24 hr; 37C, 5% CO2; 95% relative humidity.
# 4; Aspiration; 1x; BioTek EL406 washer dispenser (Agilent).
# 5; Fixing; 3.5% paraformaldehyde, BioTek EL406 washer dispenser (Agilent).
# 6; Washing; 1x PBS; BioTek EL406 washer dispenser (Agilent).
# 7; Nuclei staining; 1:1000 dilution of Hoechst 33342 (Thermofisher), BioTek EL406 washer dispenser (Agilent).
# 8; Incubation; 20 min; in the dark at room temperature.
# 9; Washing; 2x, 1x PBS (ThermoFisher), BioTek EL406 washer dispenser (Agilent).
# 10; Reagent; 10 uL; 1x PBS per well, sealed with clear adhesive tape.
# NOTES (numbers refer to sequence numbers above).
# 1. NCI-H358 cells expressing eGFP-tagged delta133p53alpha were grown in T75 culture flasks and treated with doxycycline for 24h, at 10 ng/ml for eGFP-D133p53a cells (N-terminal cell) and 100 ng/ml for D133p53a-eGFP cells (C-terminal cells). Cells were trypsinized, counted using a Counted 3 Automated Cell Counter (Thermo Fisher), and diluted to a concentration of 200,000 cells/ml. A Multidrop Combi Reagent Dispenser (ThermoFisher) was used to dispense 800 cells/well in […] of doxycycline-free media, into 1536-well black/clear bottom low base plates (AuroraMicroplates).
# 2. After plating cells, 23 nl of compound library, DMSO vehicle control or positive control (5-azacytidine) were transferred by Pin Tool (Wako). The plate map layout was the same for each plate: (column 1) non-doxycycline treated cells + DMSO vehicle control; (column 2) doxycycline treated cells + DMSO vehicle control baseline; (column 3) doxycycline treated cells + positive control 57.5 uM final concentration 5-azacytidine; (column 4) doxycycline treated cells + serial dilution of 5-azacytidine, 16-point 1:2 titration spanning 1.8 nM to […] final concentration; (columns 5-48) doxycycline treated cells + titration of library compounds.
# 3. Cells were incubated at 37 °C, 5 % CO2, 95% RH with breathable metal lid for 24h.
# 4-10. […] After two washes, 10 ul of 1X PBS (Thermo Fisher) was dispensed to each well. Clear adhesive plate seals (VWR) were applied and plates stored at 4 °C.
# 11. […]
# Potency is the fitted concentration of half-maximal effect.
Structure (SMILES),activation,Potency
CN1CN(c2ccccc2)C2(CCN(CCCC(=O)c3ccc(F)cc3)CC2)C1=O,23.7%,
OCCCCC#Cc1cncc(OC[C@@H]2CCN2)c1,-1.43%,
C[C@]12CC[C@H]3[C@@H](CC=C4C[C@@H](O)CC[C@@]43C)[C@@H]1CC[C@@H]2O,-16.7%,
COC(=O)[C@@H](N)CCCN=C(N)N[N+](=O)[O-],-9.21% and -14.8%,
CCC(C)(C#N)O[C@@H]1O[C@H](CO)[C@@H](O)[C@H](O)[C@H]1O (stereo not given in full),16.8%,
CC(=O)O[C@@]12CO[C@H]1C[C@H](O)[C@@]1(C)C(=O)[C@H](O)C3=C(C)[C@@H](O)C[C@@](O)([C@@H](OC(=O)c4ccccc4)[C@@H]21)C3(C)C,,30.6 µM (active)
C[C@]12CCC(=O)C=C1CC[C@@H]1[C@@H]2CC[C@]2(C)C(=O)CC[C@@H]12,7.34%,
C[C@H](CCC(=O)O)C[C@H](C)C[C@H](C)C(=O)/C=C(\O)[C@H](C)C[C@H](C)C/C=C/[C@@H](C)[C@@H](O)[C@@H](C)[C@@H](O)C[C@@H]1CC[C@@](C)([C@H]2CC[C@@](C)([C@@H](C)O)O2)O1,-6.33%,
NCC1(CC(=O)O)CCCCC1,-0.945% and -3.35% and 5.99%,
CC(=O)Nc1cc([As](=O)(O)O)ccc1O,-10.9%,
C[C@]12CC[C@H]3[C@@H]([C@H](O)CC4=CC(=O)CC[C@@]43C)[C@@H]1CC[C@@H]2O,-2.33%,
c1ccc(C2CC2)c(OCC2=NCCN2)c1,9.21% and -4.03%,
Cn1cc(C2=C(c3cn(C4CCN(Cc5ccccn5)CC4)c4ccccc34)C(=O)NC2=O)c2ccccc21,38.7%,21.7 µM (active)
c1ccc(N2CCNCC2)cc1,-33.3%,
CC1COC2(c3ccccc3Cl)c3cc(Cl)ccc3NC(=O)CN12 (stereo not given),28.5%,
C#CC1(O)CCC2C3CCC4=CC(=O)CCC4(C)C3CCC21C (stereo not given),2.51%,
CC1=CC2OC3[C@H](O)C[C@@](C)([C@]34CO4)[C@@]2(CO)[C@H](O)C1=O (stereo not given in full),,23.9 µM (active)
CCOC(=O)C1(CCc2ccccc2)CCN(Cc2ccc(NC(C)=O)cc2)CC1,-12.4%,
COc1cc(C[C@@H](C)N)c(OC)cc1Br,-17.5%,

Structure (SMILES),activation,Potency
CC12CCC3C(C1)c1c(cc(O)c(C(=O)c4ccccc4)c1OC3(C)C)O2 (stereo not given),-17.6%,
Cc1cn(C[C@H](N)C(=O)O)c(=O)n(Cc2cc(-c3ccccc3)sc2C(=O)O)c1=O,8.11%,
C[N+]1(C)CCc2cc3c(cc2[C@H]1[C@@H]1OC(=O)c2c1ccc1c2OCO1)OCO3,-3.8%,
C/C=C1/CN2CC[C@]34C(=Nc5ccc(OC)cc53)C2C[C@@H]1C4(CO)C(=O)OC (stereo not given in full),-9.16%,
C[C@@H]1O[C@@H](O[C@H]2CC[C@@]3(C)C(CC[C@@H]4C3CC[C@]3(C)[C@@H](C5=CC(=O)OC5)CC[C@]43O)C2)[C@H](O)[C@H](O)[C@H]1O (stereo not given in full),,1.65 µM (active)
CC12Cc3cn[nH]c3C=C1CCC1C2CCC2(C)C1CCC2(C)O (stereo not given),8.33%,
CC(C)[C@H](NC(=O)c1nn(Cc2ccc(F)cc2)c2ccccc12)C(N)=O,-6.68%,
CN1CCN(c2ccc([N+](=O)[O-])c3no[n+]([O-])c23)CC1,8.01%,21.3 µM (active)
COc1ccc(C(CN(C)C)C2(O)CCCCC2)cc1 (stereo not given),-16.7% and -7.09% and -5.45%,
CN(C(=O)C(c1ccccc1)c1ccccc1)[C@H](CN1CC[C@H](O)C1)c1ccccc1,14.8%,
C#CC(O)(C=CCl)CC (stereo not given),19.8%,
C[C@]12COC(=O)C[C@@H]1CC[C@@H]1[C@H]2CC[C@@]2(C)[C@H]1CC[C@]2(C)O,-15.3%,
CC(=O)OC1(c2ccccc2)CCN(CCc2ccccc2)CC1,-10.7%,
Cc1cc(SCc2sc(-c3ccc(C(F)(F)F)c(F)c3)nc2C)ccc1OCC(=O)O,-16% and 31%,
COC(=O)CC1CC2(C(=O)c3c(O)cccc3C2(O)C(=O)OC)C(C)O1 (stereo not given),8.4%,
O=c1[nH]oc2c1CCNC2,-18.6% and 14.5%,
C=CCN1CCC2(C)c3cc(O)ccc3C[C@H]1[C@H]2C,-5%,
Cc1ncc(CNC(=O)N(CCCl)N=O)c(N)n1,6.21% and -40.8%,
O=C1Nc2ccc3ncsc3c2/C1=C/c1cnc[nH]1,,2.39 µM (active)
